Results published in ChEMBL document CHEMBL4513216, “Probing the Open Global Health Chemical Diversity Library for Multistage-Active Starting Points for Next-Generation Antimalarials” (ACS Infect Dis, 2020).
In all, about 69,000 compounds went through this assay and about 8,600 (12%) showed an effect of 50% or more. This is one part of a sample in which strong results are shown more often than they occur.

These molecules were tested on Plasmodium berghei (assay: Screen against P. berghei liver stage (PbLuc), transformed with Luciferase, at 10uM). Conditions: tested at 10 uM.
Type: functional, HepG2
For `CN(C)CCN(C)C(=O)c1ccccc1-n1cc(CN(C)C)cn1`, the INHIBITION was 1.5%.
`O=C(CCn1ccc2cc(Br)ccc21)/N=c1\[nH]nc(C2CCCO2)s1` (stereo not given) was tested, and the INHIBITION was 35.1%.
In the case of `CCc1ncc2c(n1)CN(Cc1cccc(OCC(N)=O)c1)CC2`, the INHIBITION is reported as 0.914%.
In the case of `O=C(CCN1CCCC(CO)(CC2CC2)C1)NC1CCCCC1` (stereo not given), the INHIBITION is reported as 34.5%.
Work on `Cc1c(NC(=O)N(C)CCn2cnnc2)cccc1OC1CCCC1` yielded an INHIBITION of 13.3%.
In the case of `CCC(=O)NCCc1cc2nc(-c3ccncc3)ccn2n1`, the INHIBITION is reported as 21.4%.
In the case of `Cc1nn(-c2ccc(C(=O)O)cc2)c2c1C(CC(C)C)SCC(=O)N2` (stereo not given), the INHIBITION is reported as 10.6%.
`CC1CCc2nc(NS(=O)(=O)c3cnn(C)c3)sc2C1` (stereo not given) gave an INHIBITION of 33.4%.
`O=C(N[C@@H]1CN(Cc2ccc(F)c(F)c2)C[C@H]1O)c1cscn1` was tested, and the INHIBITION was 2.6%.
`O=C(c1cnccn1)N1CCCC2(CCCN2Cc2cccnc2)C1` (stereo not given) gave an INHIBITION of -8.85%.
`O=S(=O)(c1ccccc1Br)N1CCC2(CC1)OCCS2` was tested, and the INHIBITION was 0.325%.
With `Cn1cc(Cl)cc1C(=O)N1CCC2(CCCN(CC3CCC3)C2=O)C1` (stereo not given) the INHIBITION was 19.5%.
`NC(=O)Cn1cc(NC(=O)N2CCC(c3ccccc3)CC2)cn1` gave an INHIBITION of 31.65%.
`Cc1cc(C2CCCN(Cc3nnc(Cc4ccccc4)o3)C2)n[nH]1` (stereo not given) showed an INHIBITION of 17%.
Molecule `O=C(c1ccnc(C2CCNCC2)c1)N1CCCC(CO)C1` (stereo not given) has an INHIBITION of 23.9%.
Molecule `O=C1CCCCCN1Cc1ncnn1Cc1c(F)cccc1Cl` has an INHIBITION of 5.46%.
Work on `COc1ccc(Br)c(C(=O)NCC2CC2)c1` yielded an INHIBITION of 90.2%.
`O=C1NCC2(CCCN(Cc3ccncc3)C2)Oc2ccccc21` (stereo not given) gave an INHIBITION of 36.4%.
In the case of `CC(=O)c1ccc(N2CCCC(CO)(Cc3ccccc3F)C2)nc1` (stereo not given), the INHIBITION is reported as 50.3%.
Work on `Cc1nc2ccccc2c(=O)n1CCCC(=O)N1CCNC(=O)CC1` yielded an INHIBITION of 4.37%.
With `CC(C)n1cnnc1CN(C)C(=O)c1ccc[nH]1` the INHIBITION was -5.19%.
In the case of `COc1ccc(Oc2ncccc2NC(=O)N2CCOCC2)cc1`, the INHIBITION is reported as 55.5%.
`CS(=O)(=O)c1ccccc1C(=O)NCCCN1CCc2ccccc2C1` showed an INHIBITION of 52.1%.
With `CC(=O)Nc1ccc(C(=O)NCCCn2cccc2)cc1` the INHIBITION was 18.7%.
`Oc1cc(C2CCCCN2Cc2ccsc2)nc(-c2ccncc2)n1` (stereo not given) showed an INHIBITION of 10.9%.
`Cc1cc(C)n(CNc2nonc2C(N)=O)n1` showed an INHIBITION of 44.1%.
`CC(NC(=O)COc1cccc[n+]1[O-])C1CC1` (stereo not given) was tested, and the INHIBITION was 76.7%.
Work on `COCC(=O)N1CCC2(CCCN(Cc3cnn(C)c3)C2)C1` (stereo not given) yielded an INHIBITION of 47.4%.
For `CCN(CC)C(=O)Cn1cc(-c2nc(C(C)C)no2)nn1`, the INHIBITION was -18.1%.
With `COCCN1C[C@@H]2CC[C@H]1CN(Cc1nc3ccccc3n1C)C2` the INHIBITION was -35%.
Molecule `Cn1c(N2CCOCC2)nc2cc(C(=O)N[C@@H]3CC[C@@H](N)C3)ccc21` has an INHIBITION of 33.4%.
`Cc1cccc(-c2nc(N)nc3c2CN(C(=O)c2ccncn2)C3C)c1` (stereo not given) was tested, and the INHIBITION was 19.9%.
Molecule `CC(C(=O)Nc1ccc(N2CCCC2)nc1)n1cccn1` (stereo not given) has an INHIBITION of 9.54%.
With `CC(=O)N1N=C(c2ccccc2)OC1C(=O)NCCOc1ccccc1` (stereo not given) the INHIBITION was -12.2%.
`Cc1ncc(CNCC(C)O)c2cc(C(=O)c3ccc(Br)cc3)oc12` (stereo not given) gave an INHIBITION of 50.5%.
`Cc1cccc2c(CCNC(=O)[C@H](N)c3ccccc3)c[nH]c12` was tested, and the INHIBITION was 61.1%.
With `CCc1ocnc1C(=O)N1CCCC(n2nc(C)nc2C)C1` (stereo not given) the INHIBITION was 11.715%.
For `CCSC1(CNc2ncc(Br)cn2)CCOCC1`, the INHIBITION was 66.4%.
`CN(CC1COc2ccccc2O1)C(=O)c1ccc(-c2cn[nH]c2)nc1` (stereo not given) showed an INHIBITION of 2.18%.
Molecule `NC(=O)c1cncc(N2CCN(Cc3ccc(F)cc3Cl)CC2)n1` has an INHIBITION of 69.3%.
`O=C(NCC1CC1)c1cc(Br)cnc1N1CCCCC1` gave an INHIBITION of 16.4%.
In the case of `COCC(Nc1nc(N(C)C)nc2c1CCNCC2)c1ccccn1` (stereo not given), the INHIBITION is reported as 34.9%.
Molecule `CCN1CC(=O)c2sc(NC(C)C)nc2C1` has an INHIBITION of 23.4%.
`CN(C)CCO[C@H]1CN(C(=O)c2ccc3c(c2)OCO3)[C@@H]2COC[C@H]12` was tested, and the INHIBITION was -20.8%.
`Cc1cc(C)n(CC2CCCCN2C(=O)c2ccc3nncn3c2)n1` (stereo not given) showed an INHIBITION of 5.97%.
For `CC(C)CCN1CCN(C(=O)c2c[nH]nn2)CC1`, the INHIBITION was -0.275%.
For `Cc1oc(-c2ccsc2)nc1CC(=O)NCCCS(C)(=O)=O`, the INHIBITION was 5.05%.
With `Cc1cccc(OC2CN(C(=O)C3CC(=O)N(C(C)(C)C)C3)C2)c1` (stereo not given) the INHIBITION was 25.5%.
Work on `CC(=O)NCCc1ccc(S(=O)(=O)Nc2ccc(C)c(F)c2)s1` yielded an INHIBITION of 32.3%.
Molecule `CC(C)c1nc2c(n1C)CCN(Cc1cccc(C(N)=O)c1)C2` has an INHIBITION of 34%.
Work on `CNCC(=O)Nc1cccc(-c2cnc(NCCO)nc2)c1` yielded an INHIBITION of 23.4%.
In the case of `Cc1cc2ccccc2n1CCC(=O)NCCCc1nnc(N)s1`, the INHIBITION is reported as 0.426%.
`COc1ccc(-n2ncc(C(C)NC3CCOCC3)c2C)cc1` (stereo not given) was tested, and the INHIBITION was 23.7%.
In the case of `CCCc1nc(CN2CCN(Cc3noc(CCC)n3)CC2)no1`, the INHIBITION is reported as 17.7%.
With `COCCNC(=O)c1cc(C)nc(C2CCN(C)CC2)n1` the INHIBITION was -22.5%.
With `Cc1cccc(-c2ccc(C(=O)NCCN3CCOCC3)c(=O)[nH]2)c1` the INHIBITION was 68.6%.
`Cc1cnc(NCC(C)(C)N2CCCCC2)nc1` showed an INHIBITION of 23.3%.
Molecule `Cc1nnc(N2CCOC(CN(C)C)C2)c(C#N)c1C` (stereo not given) has an INHIBITION of 49.25%.
Work on `Cc1ccc(Br)cc1S(=O)(=O)NCCc1nnc[nH]1` yielded an INHIBITION of 23.5%.
`O=C(C1CCOC1)N1CCC2(CC1)COCCN(Cc1ccncc1)C2` (stereo not given) was tested, and the INHIBITION was 1.94%.
With `O=C(c1ccc[nH]1)N1CCCn2c(CN3CCCCC3)nnc2C1` the INHIBITION was 42.1%.
In the case of `O=S(=O)(C1CC1)N1C[C@H]2CCC[C@@]2(COCc2ccccn2)C1`, the INHIBITION is reported as 43.9%.
Work on `O=C(c1cccnc1)N1CCOC(c2ccc(-c3cncnc3)cn2)C1` (stereo not given) yielded an INHIBITION of 31.6%.
`CCS(=O)(=O)N1CCCc2ccc(NC(=O)Cc3ccc(F)cc3)cc21` gave an INHIBITION of 56.1%.
`CCc1ccc(S(=O)(=O)N2CC3(COC(C)(C)OC3)C2)s1` was tested, and the INHIBITION was 42.7%.
With `CC(C)c1nc(C2CCCN2Cc2cc(=O)n(C)c(=O)n2C)no1` (stereo not given) the INHIBITION was 33.8%.
`C[C@@H]1CN(CCc2ccccc2)C[C@]12CCN(CC(=O)N(C)C)C2=O` showed an INHIBITION of -29.5%.
In the case of `CCc1nc(CNc2nc3c(s2)c(C)nn3C)cs1`, the INHIBITION is reported as 63.1%.
With `CC(=O)N1CC(=O)N(c2cnn(C)c2)CC12CCN(CC1CC1)C2` (stereo not given) the INHIBITION was 30.1%.
With `Cc1ccc(CN(C)C(=O)CN2CCOC(Cn3cccn3)C2)o1` (stereo not given) the INHIBITION was 11.6%.
For `O=C([C@@H]1CC[C@@H]2[C@@H](CCN2CCOCc2ccccc2)O1)N1CCCC1`, the INHIBITION was 32.1%.
For `Cc1ccccc1-c1cncc(C2CCN(CC(=O)N(C)C)CC2)n1`, the INHIBITION was -0.371%.
In the case of `CN(C)C(=O)C1CCC2(CCN(Cc3cnn(C)c3)CC2)C1` (stereo not given), the INHIBITION is reported as 55.5%.
`O=C(C1CCC1)N1C[C@@H]2CN(c3ccccc3)C(=O)[C@@H]2C1` was tested, and the INHIBITION was 46.9%.
`c1cncc(-c2ccc3c(c2)C2(CC3)CCN(c3nncs3)CC2)c1` gave an INHIBITION of 76.8%.
For `Cc1cnn(C2CCCN(C(=O)Cc3cn4ccsc4n3)C2)c1` (stereo not given), the INHIBITION was -9%.
Work on `COCCC(=O)NCCn1nc(C2CCNC2)c2cccnc21` (stereo not given) yielded an INHIBITION of 5.11%.
`COc1ccc(CN2CC[C@H]3[C@H]2CCN3C(=O)c2cnn(C)c2)cc1` was tested, and the INHIBITION was 39.8%.
`c1cnn(CC2CCCN2Cc2ccc(-n3cccn3)cc2)c1` (stereo not given) gave an INHIBITION of 41.2%.
`Cc1cnn(CC2CN(Cc3nc(-c4ccccn4)no3)CCO2)c1` (stereo not given) gave an INHIBITION of 21.6%.
Molecule `CCc1nc(CN2CCCN(Cc3nnc(C4CC4)o3)CC2)no1` has an INHIBITION of 37.9%.
For `CCNc1cc2c(nn1)CCN(C(=O)c1cc3cc(C)ccc3o1)C2`, the INHIBITION was 68.8%.
Molecule `CN(C)C(=O)Cn1cc(C(=O)NCCc2cccc(Cl)c2Cl)nn1` has an INHIBITION of -8.4%.
`CN(C)C(=O)[C@H]1CC[C@@H]2[C@@H](CCN2C(=O)N(C)C)O1` showed an INHIBITION of 14.2%.
In the case of `FC(F)(F)c1csc(N2CCN(Cc3ccccn3)CC2)n1`, the INHIBITION is reported as 1.56%.
`O=C(NC1CC1)[C@@H]1CCO[C@@H]2CCN(C3CCOCC3)C[C@H]21` was tested, and the INHIBITION was -48.2%.
`Cc1cc(C)c(CNC(=O)N2CCCC2c2cccc(F)c2)c(=O)[nH]1` (stereo not given) was tested, and the INHIBITION was 27.8%.
With `CCn1cc(CN2CCCC(c3[nH]ncc3-c3ccc(C)cc3)C2)cn1` (stereo not given) the INHIBITION was 70.9%.
With `O=C(NCc1ncc(-c2ccccc2)o1)NC1CCC(O)CC1` (stereo not given) the INHIBITION was 61.9%.
Work on `COc1cc2c(cc1CNC(=O)Cc1cc(C)on1)OC(C)C2` (stereo not given) yielded an INHIBITION of 47.4%.
With `CCc1n[nH]c(C(=O)N2CCC3(CCCN(CCOC)C3=O)C2)c1C` (stereo not given) the INHIBITION was 41.2%.
`N#Cc1cccc(N2CC3(CCN(C(=O)c4ccnnc4)C3)CC2=O)c1` (stereo not given) was tested, and the INHIBITION was -13.1%.
With `Cc1cc(C)nc(NC2CCc3nc(C)nn3C2)n1` (stereo not given) the INHIBITION was -12.1%.
`Cc1ccc(O)c(C(=O)N2CCOCC2c2c(C)n[nH]c2C)c1` (stereo not given) was tested, and the INHIBITION was 1.563%.
`O=C(NCCN1CCOCC1)c1ccc(-c2ccccc2)[nH]c1=O` gave an INHIBITION of -14.1%.
Work on `Cc1nn(C)c(Cl)c1C1CCCN1C(=O)c1ccc(C(N)=O)cn1` (stereo not given) yielded an INHIBITION of 84.3%.
Molecule `O=C(O)c1ccc2[nH]cc(CN3CCOCC3)c2c1` has an INHIBITION of -9.76%.
`Cn1ccnc1C1(O)CCN(C(=O)CCc2ccccc2)CC1` gave an INHIBITION of 27.465%.
With `COc1coc(CN2CCCC(CCc3ccccc3C)C2)cc1=O` (stereo not given) the INHIBITION was 46.4%.
With `COc1ccc(C)cc1S(=O)(=O)N[C@H]1CN(C(C)=O)C[C@@H]1C1CC1` the INHIBITION was 35.4%.
`Cc1cc(C(F)(F)F)nc(CNC(=O)CCC2CCCN(C)C2)n1` (stereo not given) gave an INHIBITION of 29.4%.
In the case of `CC(C)Nc1nc(N2CCOCC2)nc2c1CN(Cc1ccoc1)CC2`, the INHIBITION is reported as 55.2%.
Work on `CC(O)(CN1CCN(CCO)CC1)c1cccc(C(F)(F)F)c1` (stereo not given) yielded an INHIBITION of -14%.
In the case of `Cc1cc(CNc2ccc(-c3nc(C4CC4)no3)cn2)no1`, the INHIBITION is reported as -28.3%.
`CCc1nc(C2CCCN(C(=O)CN(C)S(C)(=O)=O)C2)no1` (stereo not given) showed an INHIBITION of 51.3%.
